Screening results (PubChem BioAssay)
GLP1R inv ag = acts as inverse agonist at human GLP-1 receptor. P43220. HEK293 GLP-1R CRE-luciferase, luminescence, 24 h; GLP-1R form is constitutively active. Potency, µM (titrated, usually from 38.3 µM), for inactives: top-dose activity change, negative = inhibition, most hits filed as inhibitors. 410,000 compounds, 1.6% hits. AID 624417; also: potency is read from the fitted curve at half-maximal effect; % is scaled to controls: 0 for no effect and ±100 for the full control effect; nearly all actives have a fitted effect of over 55% in size
Target sequence (P43220 whole entry, looked up): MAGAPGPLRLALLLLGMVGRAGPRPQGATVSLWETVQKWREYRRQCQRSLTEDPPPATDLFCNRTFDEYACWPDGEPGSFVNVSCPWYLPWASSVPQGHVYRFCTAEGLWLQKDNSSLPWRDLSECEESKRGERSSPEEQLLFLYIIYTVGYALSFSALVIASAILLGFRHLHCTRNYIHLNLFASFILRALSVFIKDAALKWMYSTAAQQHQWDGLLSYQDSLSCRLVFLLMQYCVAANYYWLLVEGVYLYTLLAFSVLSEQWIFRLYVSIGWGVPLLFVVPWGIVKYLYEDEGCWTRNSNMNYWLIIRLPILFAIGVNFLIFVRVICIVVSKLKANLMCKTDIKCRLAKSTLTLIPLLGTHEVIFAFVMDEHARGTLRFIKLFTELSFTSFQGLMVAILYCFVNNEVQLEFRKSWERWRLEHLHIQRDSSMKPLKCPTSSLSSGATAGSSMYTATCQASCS
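Using stably transfected HEK293 (constitutively active GLP-1R, cAMP-luciferase reporter), compounds were incubated 24 hr and luciferase measured by luminescence.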
GLP-1R agonist = activates the human GLP-1 receptor. P43220. 380,000 compounds, 0.007% hits. Potency, µM (titrated, usually from 45.6 µM), inactives show at the top dose activation, most hits filed as activators. HEK293 GLP-1R CRE-luciferase, luminescence, 4-6 h; cells express a hypersensitive GLP-1R form; also: potency is read from the fitted curve at half-maximal effect; % of control where 0% means no effect
DRD3 antagonist = antagonists of human D3 dopamine receptor; P35462; D3R cells, DiscoveRx beta-arrestin luminescence, antagonist mode; active compounds read low; max response, negative = inhibition, %; 360,000 compounds, 2.5% hits; in the data active = max response below about -50%; inconclusive = no clear call, values can overlap the other calls; also: % is scaled to controls: 0 for no effect and ±100 for the full control effect
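Cells plated overnight at 1500 cells/well, then exposed to library compounds with dopamine controls for 90 minutes at 37 degrees C. DiscoveRx reagent added for 30–60 minutes at room temperature; luminescence read, quantitative HTS format.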
DRD3 agonist = D3 dopamine receptor (human) agonism; P35462; D3R DiscoveRx beta-arrestin cells, luminescence, 90 min; max activation, %; 410,000 compounds, 0.58% hits; in the data active = max activation above about 30%; also: 0% is about no effect
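Cells at 1500/well, incubated overnight, then treated with pinned compounds (dopamine as control) for 90 min at 37 degrees C. DiscoveRx reagent added for 30 - 60 minutes at room temperature; luminescence read.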
Active calls of the source: *; ? = inconclusive; . = not tested or not shown; [ ] = another dose, or the depositor's remark. Most compounds without a hit are left out; they make up all but 4.3% or so of the library. Unless noted, calls follow the shape of the dose curve; as a rule, active = well fitted curve in the direction sought with a large enough effect; inconclusive = small, poorly fitted or top-dose-only effect, or another doubt; inactive = no such curve, though single readings can be large; an effect the other way counts as inactive or inconclusive.

SMILES	GLP1R inv ag	GLP-1R agonist	DRD3 antagonist	DRD3 agonist
Cc1ccc(NC(=S)NC(=O)c2ccc(F)cc2)cc1S(=O)(=O)Nc1cccc(Cl)c1	-31%	22%	-60*	-19
Cc1cc(=O)n(C(NC(=O)c2ccccc2)C(=O)c2ccccc2)cn1 (centres undefined)	1%	14%	101	65*
Cc1ccc(S(=O)(=O)c2ncccc2N)cc1	6%	-9%	0	0
C(=C\c1ccccc1)/CN1CCN(C(c2cccs2)c2nnnn2C2CCCC2)CC1 (centres undefined)	?	0%	-86*	-15
CCCN(CCC)CC(O)CN(c1ccccc1)S(=O)(=O)c1ccc(C)cc1 (centres undefined)	?	0%	4	3
CCC(C)NCCOCCOc1ccccc1-c1ccccc1 (centres undefined)	0%	-3%	-69*	-27
CS(=O)c1nc(-c2ccc(Br)cc2)cc(-c2ccccc2)c1C#N (centres undefined)	?	1%	-56*	-3
CC(C)C(=O)Nc1cccc(N2CCN(CCCN3C(=O)C4CCCCN4C3=O)CC2)c1 (centres undefined)	11%	-4%	-1	-6
COCCn1c(C)cc(O)c(C(c2cccc(F)c2)N2CCN(c3ccccc3)CC2)c1=O (centres undefined)	3%	.	.	-11
CN(C)CCCNC(=O)/C(=N\O)c1ccccc1	27%	5%	-14	1
O=C(CC(=O)Nc1cccc(Cl)c1)N/N=C\c1ccccc1	12%	-2%	3	-5
Cc1nc2c(C(=O)N3CCN(C)CC3)cnn2c(C)c1Cc1ccc(Cl)cc1	2%	-8%	-75*	-37
CC(=O)[O][Al][O]C(C)=O	.	-6%	.	-9
CC(C)(C)c1ccc(C(=O)NC2(C(F)(F)F)NC(=O)N(CCc3ccccc3)C2=O)cc1 (centres undefined)	13µM*	-5%	.	-9
Cc1ccc2cc3cc(C(=O)NCCCN4CCCC4)oc3nc2c1	-9%	7%	-13	-17
COc1ccccc1N1CCN(CCCC(=O)c2ccc(F)cc2)CC1	-23%	8%	-98*	-88
CC(C)(CC(=O)NCc1ccc(Cl)cc1Cl)CC1=NS(=O)(=O)c2ccccc2N1	8.9µM*	-3%	.	1
CC(C)(C)OC(=O)N(CCc1ccccc1)Cc1ccccc1OCc1cccc(NC(=O)C2CCCC2)c1	2.8µM*	-3%	-50*	-11
Cc1nn(S(=O)(=O)c2ccc(F)cc2)c(C)c1S(=O)(=O)N1CCCCCC1	13%	0%	.	9
Cc1cc2c(n1-c1ccc(C(=O)NCC(C)c3ccccc3)cc1)CCCC2 (centres undefined)	2%	.	.	3
O=C(COC(=O)CCS(=O)(=O)c1ccccc1)NNC(=O)c1ccc([N+](=O)[O-])cc1	-5%	-7%	0	-8
Cc1cc(C)c(C(N)=O)c(SCC(=O)c2ccc(Cl)cc2)n1	?	7%	-60*	1
CC(C)CNC(=O)c1nc(-c2ccccc2)n(-c2ccccc2)n1	13µM*	4%	-2	9
Cc1cccc(-c2cc3nc(-c4ccccc4)cc(N4CCC5(CC4)OCCO5)n3n2)c1	10µM*	0%	-16	2
COc1ccccc1NS(=O)(=O)c1cc(C(=O)N2CCN(C/C=C/c3ccccc3)CC2)ccc1C	10µM*	-1%	7	-1
SMILES	GLP1R inv ag	GLP-1R agonist	DRD3 antagonist	DRD3 agonist
CCN1CCCC1CN(Cc1cc2ccc(C)cc2[nH]c1=O)C(=S)Nc1ccc(OC)cc1 (centres undefined)	?	1%	-64*	-8
CC1CN(CCCCOc2cccc(Oc3ccccc3)c2)CC(C)O1 (centres undefined)	-21%[7.66 µM]	1%	?	-13
N#Cc1nc(-c2ccc(F)cc2)oc1N1CCC(C(N)=O)CC1	6%	9%	0	1
CCCCCn1c(=S)[nH]c2cc(C(=O)N3CCN(C(=O)OCC)CC3)ccc2c1=O	7%	6%	-90*	3
CC[C@H](C)[C@@H](CO)NC(=O)[C@H]1O[C@@H](n2ccc(=O)[nH]c2=O)[C@H](O)[C@@H]1O	30%	4%	-105*	-15
CCOc1ccc(S(=O)(=O)N2CCCCC2)c2ccccc12	10µM*	0%	0	-2
CC(C)c1ccc(NC(=O)C2CCCN2S(=O)(=O)c2ccc3nc(-c4ccccc4)[nH]c3c2)cc1 (centres undefined)	8.9µM*	.	.	9
COc1cc(NS(=O)(=O)c2ccc(-c3cc(C)no3)cc2)cc(OC)c1	?	.	.	4
CN(C)S(=O)(=O)c1ccc(NC(=O)CN2CCN(c3ccccn3)CC2)cc1	15%	8%	11	66*
O=C(C1=C(O)C(=O)N(CCN2CCOCC2)C1c1ccccc1)c1cccs1 (centres undefined)	12%	-1%	-52*	-1
CCc1ccc(C(=O)/C=C/c2ccc([N+](=O)[O-])o2)cc1	5%	-13%	-56*	-2
Cc1ccc(C)c(NC(=S)NC(NC(=O)/C=C/c2ccccc2)C(Cl)(Cl)Cl)c1 (centres undefined)	3.5µM*	-15%	-22	0
CCOC(=O)C1CCCN(Cc2ccc(OC)cc2OC)C1 (centres undefined)	-2%	8%	-52*	-8
COC(=O)c1cc(NC(=O)Cn2nc(-c3ccc(C)c(C)c3)ccc2=O)cc(C(=O)OC)c1	4%	.	.	-2
CC1c2ccccc2CN1NC(=O)c1ccc(Cl)c(S(N)(=O)=O)c1 (centres undefined)	.	.	.	51*
CCCc1cc(C(=O)Nc2cccc(Cl)c2)no1	?	9%	?	-11
O=C(/C=C/c1ccccc1Cl)Nc1nc(-c2cccs2)ns1	4%	.	.	12
CCOC(=O)C1CCN(Cc2cccc(OCc3ccccc3)c2)CC1	?	11%	-66*	3
O=C(Nc1nc(-c2ccc(Br)cc2)ns1)c1ccc(F)cc1	5%	.	.	13
COc1ccccc1NS(=O)(=O)c1cc([N+](=O)[O-])ccc1N/N=C/c1c(C)[nH]c2ccccc12	0%	3%	-52*	-33
Cc1ccc(S(=O)(=O)c2c(C)nn(C(C)(C)C)c2OC(=O)c2ccco2)cc1	?	-21%	17	3
S=C(Nc1ccccc1)Nc1cccc(Cl)c1Cl	3%	-1%	0	1
Cc1ccccc1-c1nc(CN2CCC(C(=O)NCCCN3CCOCC3)CC2)c(C)o1	-11%	-1%	-9	-22
CC(C)(C)N(Cc1ccccc1)C(=O)c1cc2ccccc2o1	2.2µM*	5%	7	1
